Shown are actives, neighbours in structure and some others; about 5.2% of the full set was active somewhere.
SKN-1 inh: blocks SKN-1 activity in C. elegans | C. elegans VP596 Pgst-4::GFP/RFP ratio, acrylamide-induced, 24 h | inhibition, % at 21.8 µM | actives 0.49% (n = 360,000) | AID 624304;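 active means interference check ratio from 0.5 to 1.5 plus GFP to RFP signal ratio inhibition reaching or exceeding a fixed threshold, cut at about 30% in these data, passing the limit was not always enough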
esBAF inh: blocks esBAF chromatin remodeling in mouse ES cells. actives 2% (n = 350,000). Bmi1-luciferase knock-in reporter, 24 h; 100% = twice the neutral-well signal. reporter increase, % at 12.5 µM; in the data active means activation above about 40%;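 further: a rise in the Bmi1 reporter signal indicates esBAF inhibition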
NadD block: inhibitors of Staphylococcus aureus NadD | actives 0.78% (n = 360,000) | inhibition, % at 20 µM | purified NadD enzyme, colorimetric absorbance read-out; in the data active means inhibition above about 26%
NR3A LBD binder: modulators (binders) of human NR3A ligand-binding domain. NR3A LBD differential scanning fluorimetry, Tm shift; 0% = protein alone, 100% = glycine-bound protein. Tm shift relative to glycine control, % at 25 µM. actives 2.5% (n = 340,000). AID 1259313;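 active means melting temperature shift of at least 10% of the positive control shift, at one fixed dose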
Vif inh: HIV Vif inhibition. HEK293T cells, Vif self-association by quenched fluorescence, imaging, 24 h. actives 0.35% (n = 340,000). AID 602346. inhibition, % at 7.49 µM; in the data active means inhibition above about 50%, passing the limit was not always enough
SMARCA2 activ: SMARCA2 function activation, primary screen; MG213 cells, MMTV-luciferase reporter, dexamethasone, overnight; activation, % at 9.1 µM; actives 1% (n = 370,000); in the data active means activation above about 7.8%
Of the large screens only hits and unclear results are named; the others gave an inactive call.

C/C=C/c1ccc([C@H]2[C@@H](C#N)N(C(=O)CN3CCOCC3)[C@H]2CO)cc1	none (no result: SKN-1 inh, NadD block, NR3A LBD binder, Vif inh, SMARCA2 activ)
CCn1ccnc1CN(C)C(=O)c1cc(COc2ccccc2SC)on1	esBAF inh 59.3
CN(C)CCNC(=O)c1coc(=O)c(Br)c1	none
Cc1ccc(C2=CSC3=NNC4(CCCCC4)NN23)cc1	esBAF inh 66
Cc1[nH]c2ccccc2c(=O)c1CN(C)Cc1ccccc1	esBAF inh 57
CC(C)[C@H](NC(=O)c1ccco1)C(=O)OCC(=O)c1ccc2c(c1)NC(=O)CO2	NR3A LBD binder 11 (no result: esBAF inh)
Cc1ccc(NC(=O)CSC(C)C(=O)OCC(=O)N2CCN(C(=O)c3ccco3)CC2)cc1 (stereo not given)	Vif inh 61
Cc1ccc(S(=O)(=O)N(C)C[C@H]2Oc3cc(C#Cc4ccccc4)ccc3S(=O)(=O)N([C@@H](C)CO)C[C@H]2C)cc1	none (no result: SKN-1 inh, NadD block, NR3A LBD binder, Vif inh, SMARCA2 activ)
COc1ccc(-c2nnc(SCC(=O)N3CCCc4ccccc43)o2)cc1OC	Vif inh 61
O=C(c1cc(-c2ccccc2O)on1)N1CCOCC1	esBAF inh 50.7
COc1ccc(NC(=O)N[C@@H]2C=C[C@@H](CC(=O)NC3CCC3)O[C@H]2CO)cc1	none (no result: SKN-1 inh, NadD block, NR3A LBD binder, Vif inh, SMARCA2 activ)
O=C(Nc1cccc(S(=O)(=O)c2cccc(NC(=O)c3ccco3)c2)c1)c1ccco1	NR3A LBD binder 35
Cc1nc2ccc(C(=O)NCCc3c[nH]c4ccccc34)cn2c1N(C)C(=O)CCc1ccccc1	Vif inh 54 (no result: NR3A LBD binder)
CCC(=O)Nc1ccc(Cl)c(NC(=S)NC(=O)COc2ccc(Cl)cc2)c1	NR3A LBD binder 25.9 (no result: esBAF inh)
CCOC(=O)c1ccc(NC(=S)N2CCSC2c2ccc(Cl)cc2)cc1 (stereo not given)	NR3A LBD binder 19
COc1ccc(NC(=O)Nc2ccc3c(c2)C(=O)N([C@@H](C)CO)C[C@@H](C)[C@@H](CN(C)Cc2ccccc2)OCCCC[C@H](C)O3)cc1	none (no result: SKN-1 inh, NadD block, NR3A LBD binder, Vif inh, SMARCA2 activ)
O=C1COc2ccc(C(=O)COC(=O)c3ccc(Cl)cc3[N+](=O)[O-])cc2N1	none
c1cncc(-c2nc(-c3ccc4c(c3)OCO4)cs2)c1	esBAF inh 52
Cc1ccc(C(=O)Nc2ccc(Cl)cn2)cc1S(=O)(=O)N1CCOCC1	NR3A LBD binder 19
C[C@@H]1CN([C@@H](C)CO)C(=O)CCCn2cc(nn2)CO[C@H]1CN(C)C(=O)c1ccccc1	none (no result: SKN-1 inh, NadD block, NR3A LBD binder, Vif inh)
Oc1ccc(/C=N/Nc2ccc(Cl)nn2)c(O)c1O	NR3A LBD binder 22
COCCCn1c(=NC(=O)c2ccccc2)c(C#N)cc2c(=O)n3cccc(C)c3nc21	none (no result: esBAF inh)
CN(C)CC(=O)Nc1ccc2c(c1)[C@@H]1C[C@@H](CC(=O)NCc3ccccc3)O[C@H](CO)[C@@H]1O2	none (no result: SKN-1 inh, NadD block, NR3A LBD binder, Vif inh, SMARCA2 activ)
Cc1ccc(C(=O)OCC(=O)Nc2ccccc2)cc1NC(=O)c1ccco1	none
CCCc1cc(=O)oc2cc(OCC(=O)NCCCn3ccnc3)ccc12	none
Cc1ccc(Nc2nc(N)nc(-c3oc4ccccc4c3C)n2)cc1	none (no result: esBAF inh, SMARCA2 activ)
COc1ccc(NC(=O)CSc2n[nH]c(-c3ccco3)n2)cc1	none
COc1ccc(N(CC(=O)Nc2ccc(F)c(Cl)c2)S(=O)(=O)c2c(C)noc2C)cc1	NR3A LBD binder 15.6
Cc1[nH]n(C(N)=S)c(=O)c1N=Nc1ccc(S(=O)(=O)N2CCCC2)cc1	esBAF inh 53
CCOc1ccc(S(=O)(=O)N2CCN(Cc3ccc4c(c3)OCO4)CC2)cc1OCC	none
CN1C(=O)c2cc(NC(=O)C3CCCCC3)ccc2OC[C@@H]2O[C@@H](CC(=O)NCCc3ccncc3)CC[C@H]21	none (no result: SKN-1 inh, NadD block, NR3A LBD binder, Vif inh, SMARCA2 activ)
CSc1cccc(NC(=O)/C=C/c2ccccc2)c1	esBAF inh 61.7, NR3A LBD binder 17.3
O=C(Nc1ccncc1)Nc1ccc(Cl)cc1	NR3A LBD binder 26
COCC(=O)N1[C@@H]2c3ccc(-c4ccccc4)c(=O)n3C[C@@H]2[C@@H](CO)[C@@H]1C(=O)Nc1ccccc1	none (no result: SKN-1 inh, NadD block, NR3A LBD binder, Vif inh, SMARCA2 activ)
CC(C)Oc1cccc(C(=O)Nc2ccc(CN3CCOCC3)cc2)c1	SKN-1 inh 35
